Measurements published in the supplement of paper PMC10849652.
Targets with a hit are over-represented here; the source holds about 7,900 in all. About 0.6% of all pairs of compound and target were hits.

Legend:
Test in all cases: log2 fold change, soluble protein after heating vs DMSO (PISA); higher = thermal stabilisation; K562 cells, 10 uM, 30 min; active = over 0.2 and 3.5 SD of the protein, either way, in both replicates (recomputed)
[1] = compound: CC[C@@H]1C(=O)N(C)c2cnc(Nc3ccc(C(=O)NC4CCN(C)CC4)cc3OC)nc2N1C1CCCC1
Summary of the method: (§1)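 For each measurement, 10 μM compound was applied for 30 min to K562 cells at 2×10^6 cells/mL. Aliquots were heated for 3 min across 48°C-58°C, pooled, and extracted in PBS with 0.5% NP-40 at 4°C; the supernatant after 21,000xg for 90 min was soluble protein. This was quantified by TMTpro 16plex LC-MS/MS with channel sums equalised, and thermal stability was reported relative to control samples from duplicates, on a log2 fold-change scale.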

volasertib = compound: CC[C@@H]1C(=O)N(C)c2cnc(Nc3ccc(C(=O)N[C@H]4CC[C@H](N5CCN(CC6CC6)CC5)CC4)cc3OC)nc2N1C(C)C [volasertib]
Summary of the method: as §1

[2] = compound: CC[C@H](C)N1C=C(C2=C(C=C(C=C21)C3=CN=C(C=C3)N4CCNCC4)C(=O)NCC5=C(C=C(NC5=O)C)C)C
Summary of the method: as §1

epoxomicin = compound: CC[C@H](C)[C@@H](C(=O)N[C@@H]([C@@H](C)O)C(=O)N[C@@H](CC(C)C)C(=O)[C@]1(CO1)C)NC(=O)[C@H]([C@@H](C)CC)N(C)C(=O)C [epoxomicin]
Summary of the method: as §1

[3] = compound: CCn1c(C(=O)N(C2CC2)C2CC2)cc2c3c(ncn3C)c(Nc3cc(C)n(C)n3)nc21
Summary of the method: as §1

[4] = compound: CCn1cc(-c2ccnc3[nH]c(-c4cccc(CN(C)C)c4)cc23)c(-c2ccc(NC(=O)N(C)C)cc2)n1
Summary of the method: as §1

[5] = compound: CN(C)CC(=O)Nc1ccc2[nH]c(=O)c3ccccc3c2c1
Summary of the method: as §1

rosiglitazone = compound: CN(CCOC1=CC=C(C=C1)C[C@H]2C(=O)NC(=O)S2)C3=CC=CC=N3 (racemic) [rosiglitazone]
Summary of the method: as §1

[6] = compound: CN1C2=C(C3=C1C(=O)N(N=C3)CC4=CC(=CC=C4)N)SC(=C2)S(=O)C
Summary of the method: as §1

[7] = compound: CN1CCC(CNc2ccc3ncc(-c4cccc(OC(F)(F)F)c4)n3n2)CC1
Summary of the method: as §1

saracatinib = compound: CN1CCN(CCOc2cc(OC3CCOCC3)c3c(Nc4c(Cl)ccc5c4OCO5)ncnc3c2)CC1 [saracatinib]
Summary of the method: as §1

sotrastaurin = compound: CN1CCN(c2nc(C3=C(c4c[nH]c5ccccc45)C(=O)NC3=O)c3ccccc3n2)CC1 [sotrastaurin]
Summary of the method: as §1

alvocidib = compound: CN1CC[C@H](c2c(O)cc(O)c3c(=O)cc(-c4ccccc4Cl)oc23)[C@H](O)C1 [alvocidib]
Summary of the method: as §1

Tubastatin A = compound: CN1CCc2c(c3ccccc3n2Cc2ccc(C(=O)NO)cc2)C1 [Tubastatin A]
Summary of the method: as §1

[8] = compound: CNC(=O)C1=CC=CC=C1NC2=NC(=NC=C2Cl)NC3=C(C=C(C=C3)N4CCOCC4)OC
Summary of the method: as §1

defactinib = compound: CNC(=O)c1ccc(Nc2ncc(C(F)(F)F)c(NCc3nccnc3N(C)S(C)(=O)=O)n2)cc1 [defactinib]
Summary of the method: as §1

rucaparib = compound: CNCc1ccc(-c2[nH]c3cc(F)cc4c3c2CCNC4=O)cc1 [rucaparib]
Summary of the method: as §1

[9] = compound: CNc1nc(-c2ccc3c(N)n[nH]c3c2)cc(N2C[C@@H](C(=O)NC3CCCCC3)CC[C@H]2C)n1
Summary of the method: as §1

encorafenib = compound: COC(=O)N[C@@H](C)CNc1nccc(-c2cn(C(C)C)nc2-c2cc(Cl)cc(NS(C)(=O)=O)c2F)n1 [encorafenib]
Summary of the method: as §1

[10] = compound: COC(=O)[C@H](CCSC)NC(=O)C1=C(C=C(C=C1)NC[C@H](CS)N)C2=CC=CC=C2
Summary of the method: as §1

Sequence of UniProt Q16822 (Q16822 whole entry, looked up): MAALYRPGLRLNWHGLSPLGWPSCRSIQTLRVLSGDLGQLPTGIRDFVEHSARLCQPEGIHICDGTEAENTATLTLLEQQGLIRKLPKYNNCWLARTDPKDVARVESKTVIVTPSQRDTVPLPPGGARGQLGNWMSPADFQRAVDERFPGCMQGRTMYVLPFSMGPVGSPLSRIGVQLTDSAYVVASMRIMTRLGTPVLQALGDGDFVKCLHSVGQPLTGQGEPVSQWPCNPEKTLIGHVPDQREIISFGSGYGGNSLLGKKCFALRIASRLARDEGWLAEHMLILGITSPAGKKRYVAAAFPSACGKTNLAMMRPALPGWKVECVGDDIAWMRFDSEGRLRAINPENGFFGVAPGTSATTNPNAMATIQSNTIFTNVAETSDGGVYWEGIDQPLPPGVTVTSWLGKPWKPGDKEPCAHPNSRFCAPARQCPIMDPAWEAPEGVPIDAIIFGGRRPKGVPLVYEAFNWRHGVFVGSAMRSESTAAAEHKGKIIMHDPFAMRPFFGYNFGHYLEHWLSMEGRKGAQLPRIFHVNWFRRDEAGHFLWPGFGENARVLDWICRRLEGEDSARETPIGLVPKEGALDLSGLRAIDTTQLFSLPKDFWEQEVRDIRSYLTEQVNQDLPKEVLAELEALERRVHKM
Sequence of UniProt Q92968 (Q92968 whole entry, looked up): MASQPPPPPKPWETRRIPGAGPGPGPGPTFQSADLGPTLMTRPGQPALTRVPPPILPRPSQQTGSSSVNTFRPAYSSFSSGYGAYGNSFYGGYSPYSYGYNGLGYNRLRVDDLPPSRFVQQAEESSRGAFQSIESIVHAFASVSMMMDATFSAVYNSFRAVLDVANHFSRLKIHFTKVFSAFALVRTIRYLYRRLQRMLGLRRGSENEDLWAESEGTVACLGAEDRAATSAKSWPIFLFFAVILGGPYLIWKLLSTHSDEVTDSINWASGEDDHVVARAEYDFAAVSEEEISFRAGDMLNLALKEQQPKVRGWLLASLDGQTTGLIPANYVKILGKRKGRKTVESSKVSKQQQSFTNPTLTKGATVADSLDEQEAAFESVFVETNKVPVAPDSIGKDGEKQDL
Sequence of UniProt Q9BTU6 (Q9BTU6 whole entry, looked up): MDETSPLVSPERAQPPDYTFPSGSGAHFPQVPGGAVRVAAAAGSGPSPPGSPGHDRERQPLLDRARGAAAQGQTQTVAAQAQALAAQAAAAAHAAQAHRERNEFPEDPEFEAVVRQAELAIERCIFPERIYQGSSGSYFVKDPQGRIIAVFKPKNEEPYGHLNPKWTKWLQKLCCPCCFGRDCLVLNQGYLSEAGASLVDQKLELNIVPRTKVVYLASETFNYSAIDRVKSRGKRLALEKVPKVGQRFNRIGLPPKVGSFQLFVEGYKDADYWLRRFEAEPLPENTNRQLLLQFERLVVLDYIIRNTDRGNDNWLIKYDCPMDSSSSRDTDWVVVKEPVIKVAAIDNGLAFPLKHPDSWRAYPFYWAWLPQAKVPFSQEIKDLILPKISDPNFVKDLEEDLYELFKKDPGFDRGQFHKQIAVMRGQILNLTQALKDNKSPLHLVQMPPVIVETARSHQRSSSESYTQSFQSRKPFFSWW
Sequence of UniProt Q15365 (Q15365 whole entry, looked up): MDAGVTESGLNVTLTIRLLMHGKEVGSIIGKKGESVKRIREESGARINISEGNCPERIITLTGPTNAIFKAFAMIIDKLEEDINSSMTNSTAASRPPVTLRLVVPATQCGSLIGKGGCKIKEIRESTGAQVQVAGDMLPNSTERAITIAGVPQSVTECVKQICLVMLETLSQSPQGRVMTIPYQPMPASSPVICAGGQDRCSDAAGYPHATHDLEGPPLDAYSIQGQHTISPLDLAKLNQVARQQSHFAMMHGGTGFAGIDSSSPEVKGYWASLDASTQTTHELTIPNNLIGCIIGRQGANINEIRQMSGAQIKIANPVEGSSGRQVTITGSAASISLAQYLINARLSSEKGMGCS
Sequence of UniProt Q6WKZ4 (Q6WKZ4 whole entry, looked up): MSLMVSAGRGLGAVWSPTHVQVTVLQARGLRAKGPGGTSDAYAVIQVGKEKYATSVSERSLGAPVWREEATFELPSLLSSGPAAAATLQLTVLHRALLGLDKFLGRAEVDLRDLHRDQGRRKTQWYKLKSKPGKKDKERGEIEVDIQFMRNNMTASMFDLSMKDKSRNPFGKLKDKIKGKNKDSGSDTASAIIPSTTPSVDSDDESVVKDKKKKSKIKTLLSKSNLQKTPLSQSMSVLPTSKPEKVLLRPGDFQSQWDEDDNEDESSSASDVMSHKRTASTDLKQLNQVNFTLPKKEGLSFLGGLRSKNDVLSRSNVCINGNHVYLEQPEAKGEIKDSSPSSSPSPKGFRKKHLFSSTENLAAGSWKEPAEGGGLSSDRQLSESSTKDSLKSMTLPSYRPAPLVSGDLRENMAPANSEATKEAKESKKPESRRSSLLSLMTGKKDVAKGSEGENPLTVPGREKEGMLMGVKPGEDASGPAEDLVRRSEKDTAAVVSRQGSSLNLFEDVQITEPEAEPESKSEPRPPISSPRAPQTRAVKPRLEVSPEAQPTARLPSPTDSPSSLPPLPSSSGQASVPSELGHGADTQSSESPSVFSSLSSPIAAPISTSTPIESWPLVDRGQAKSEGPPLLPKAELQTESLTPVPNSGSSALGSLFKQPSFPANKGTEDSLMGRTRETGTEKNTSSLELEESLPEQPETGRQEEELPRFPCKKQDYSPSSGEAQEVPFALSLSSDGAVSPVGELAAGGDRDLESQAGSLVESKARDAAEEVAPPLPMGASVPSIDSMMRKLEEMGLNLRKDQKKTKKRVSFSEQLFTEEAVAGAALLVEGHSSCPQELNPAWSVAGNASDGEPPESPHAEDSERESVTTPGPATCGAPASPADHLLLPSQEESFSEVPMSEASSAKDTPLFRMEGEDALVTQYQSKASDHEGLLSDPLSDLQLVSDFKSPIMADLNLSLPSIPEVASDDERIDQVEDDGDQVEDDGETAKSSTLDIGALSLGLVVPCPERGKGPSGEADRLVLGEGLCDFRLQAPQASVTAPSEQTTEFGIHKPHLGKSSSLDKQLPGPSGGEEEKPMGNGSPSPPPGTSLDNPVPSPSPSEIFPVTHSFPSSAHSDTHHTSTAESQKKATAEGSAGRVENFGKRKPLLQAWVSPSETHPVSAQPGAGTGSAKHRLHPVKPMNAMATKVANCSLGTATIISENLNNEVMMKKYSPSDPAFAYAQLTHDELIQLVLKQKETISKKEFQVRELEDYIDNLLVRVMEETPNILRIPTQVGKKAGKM
Sequence of UniProt Q9Y2Y1 (Q9Y2Y1 whole entry, looked up): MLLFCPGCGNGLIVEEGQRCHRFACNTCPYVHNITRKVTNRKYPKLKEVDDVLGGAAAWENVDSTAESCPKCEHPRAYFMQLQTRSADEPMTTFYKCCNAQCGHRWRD
Sequence of UniProt P31323 (P31323 whole entry, looked up): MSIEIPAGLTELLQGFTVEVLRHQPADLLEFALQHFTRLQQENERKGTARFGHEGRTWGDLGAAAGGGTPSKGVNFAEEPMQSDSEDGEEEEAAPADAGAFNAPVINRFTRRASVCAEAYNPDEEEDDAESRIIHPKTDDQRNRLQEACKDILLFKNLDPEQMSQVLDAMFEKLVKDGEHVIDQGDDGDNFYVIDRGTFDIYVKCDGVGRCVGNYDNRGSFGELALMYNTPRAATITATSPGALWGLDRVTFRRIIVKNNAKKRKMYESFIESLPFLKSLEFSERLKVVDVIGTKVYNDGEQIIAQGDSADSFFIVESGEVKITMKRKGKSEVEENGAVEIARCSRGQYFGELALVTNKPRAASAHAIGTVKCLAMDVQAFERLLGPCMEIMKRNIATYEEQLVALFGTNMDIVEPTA
Sequence of UniProt Q9NVM4 (Q9NVM4 whole entry, looked up): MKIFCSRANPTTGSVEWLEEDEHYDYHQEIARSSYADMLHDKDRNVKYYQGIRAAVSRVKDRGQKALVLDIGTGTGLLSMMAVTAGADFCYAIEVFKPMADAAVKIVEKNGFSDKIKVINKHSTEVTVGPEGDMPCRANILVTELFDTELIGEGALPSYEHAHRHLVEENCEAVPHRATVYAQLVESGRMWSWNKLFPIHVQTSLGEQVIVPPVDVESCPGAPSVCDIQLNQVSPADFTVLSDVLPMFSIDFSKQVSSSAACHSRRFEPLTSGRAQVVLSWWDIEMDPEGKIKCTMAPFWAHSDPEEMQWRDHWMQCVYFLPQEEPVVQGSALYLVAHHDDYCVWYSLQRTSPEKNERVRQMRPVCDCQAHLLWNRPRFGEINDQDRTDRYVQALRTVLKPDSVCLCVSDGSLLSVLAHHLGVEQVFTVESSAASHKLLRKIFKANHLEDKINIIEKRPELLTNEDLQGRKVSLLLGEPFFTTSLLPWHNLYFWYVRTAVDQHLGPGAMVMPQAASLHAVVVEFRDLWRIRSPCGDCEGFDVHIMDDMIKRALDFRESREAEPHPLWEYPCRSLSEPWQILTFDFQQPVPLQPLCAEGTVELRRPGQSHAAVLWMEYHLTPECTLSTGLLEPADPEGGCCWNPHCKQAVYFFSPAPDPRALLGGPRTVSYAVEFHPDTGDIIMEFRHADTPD
Sequence of UniProt Q9Y5K3 (Q9Y5K3 whole entry, looked up): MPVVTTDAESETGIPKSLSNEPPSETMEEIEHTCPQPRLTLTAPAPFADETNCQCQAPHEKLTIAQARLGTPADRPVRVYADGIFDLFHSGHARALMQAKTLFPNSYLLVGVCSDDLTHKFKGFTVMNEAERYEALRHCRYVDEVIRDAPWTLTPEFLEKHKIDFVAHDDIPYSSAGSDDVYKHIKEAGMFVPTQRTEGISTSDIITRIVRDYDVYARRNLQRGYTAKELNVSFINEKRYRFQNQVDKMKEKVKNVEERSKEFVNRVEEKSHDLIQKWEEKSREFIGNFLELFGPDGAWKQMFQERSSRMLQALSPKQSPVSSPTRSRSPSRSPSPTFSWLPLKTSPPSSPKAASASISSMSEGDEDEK

Row | Target | log2 fold change [1] | log2 fold change (volasertib) | log2 fold change [2] | log2 fold change (epoxomicin) | log2 fold change [3] | log2 fold change [4] | log2 fold change [5] | log2 fold change (rosiglitazone) | log2 fold change [6] | log2 fold change [7] | log2 fold change (saracatinib) | log2 fold change (sotrastaurin) | log2 fold change (alvocidib) | log2 fold change (Tubastatin A) | log2 fold change [8] | log2 fold change (defactinib) | log2 fold change (rucaparib) | log2 fold change [9] | log2 fold change (encorafenib) | log2 fold change [10]
1 | RAB11FIP1 (UniProt Q6WKZ4) | -0.07 (inactive) | -0.105 (inactive) | 0.023 (inactive) | 0.122 (inactive) | 0.015 (inactive) | -0.063 (inactive) | 0.021 (inactive) | 0.018 (inactive) | -0.017 (inactive) | -0.373 (active) | 0.021 (inactive) | -0.094 (inactive) | -0.028 (inactive) | 0.005 (inactive) | 0.045 (inactive) | -0.16 (inactive) | -0.012 (inactive) | -0.043 (inactive) | 0.052 (inactive) | -0.019 (inactive)
2 | PEX13 (UniProt Q92968) | -0.053 (inactive) | -0.049 (inactive) | -0.038 (inactive) | -0.009 (inactive) | 0.076 (inactive) | 0.047 (inactive) | 0.019 (inactive) | 0.021 (inactive) | 0.02 (inactive) | -0.378 (inactive) | -0.067 (inactive) | -0.083 (inactive) | 0.022 (inactive) | 0.061 (inactive) | -0.061 (inactive) | -0.011 (inactive) | -0.058 (inactive) | 0.008 (inactive) | 0.047 (inactive) | -0.087 (inactive)
3 | PCBP2 isoform 3 (UniProt Q15366) | -0.069 (inactive) | -0.263 (active) | 0.071 (inactive) | 0.013 (inactive) | -0.036 (inactive) | -0.003 (inactive) | 0.043 (inactive) | 0.062 (inactive) | -0.001 (inactive) | -0.081 (inactive) | -0.023 (inactive) | -0.084 (inactive) | -0.148 (inactive) | 0.025 (inactive) | -0.032 (inactive) | -0.187 (inactive) | 0.041 (inactive) | 0.013 (inactive) | 0.075 (inactive) | -0.058 (inactive)
4 | PDE4DIP isoform 4 (UniProt Q5VU43) | 0.013 (inactive) | 0.005 (inactive) | -0.071 (inactive) | -0.012 (inactive) | -0.004 (inactive) | -0.009 (inactive) | -0.035 (inactive) | 0.003 (inactive) | -0.046 (inactive) | 0.006 (inactive) | -0.028 (inactive) | -0.064 (inactive) | 0.017 (inactive) | 0.064 (inactive) | -0.065 (inactive) | 0.021 (inactive) | -0.057 (inactive) | 0.007 (inactive) | -0.015 (inactive) | 0.035 (inactive)
5 | PSMA3 (UniProt P25788) | 0.067 (inactive) | 0.134 (inactive) | -0.025 (inactive) | -0.169 (inactive) | 0.043 (inactive) | 0.002 (inactive) | -0.003 (inactive) | -0.039 (inactive) | -0.027 (inactive) | 0.046 (inactive) | 0.012 (inactive) | 0.038 (inactive) | -0.043 (inactive) | -0.006 (inactive) | 0.014 (inactive) | 0.048 (inactive) | -0.001 (inactive) | 0.02 (inactive) | 0.034 (inactive) | 0 (inactive)
6 | PRKAR2B (UniProt P31323) | -0.037 (inactive) | 0.053 (inactive) | 0.056 (inactive) | 0.025 (inactive) | -0.023 (inactive) | -0.023 (inactive) | -0.008 (inactive) | 0.051 (inactive) | 0.005 (inactive) | -0.495 (active) | -0.024 (inactive) | -0.486 (active) | -0.053 (inactive) | 0.02 (inactive) | -0.168 (inactive) | -0.191 (inactive) | 0.086 (inactive) | 0.014 (inactive) | 0.069 (inactive) | -0.004 (inactive)
7 | PRPF3 (UniProt O43395) | -0.114 (inactive) | -0.34 (active) | 0.069 (inactive) | 0.069 (inactive) | -0.05 (inactive) | -0.062 (inactive) | 0.116 (inactive) | 0.059 (inactive) | 0.004 (inactive) | -0.17 (inactive) | -0.023 (inactive) | -0.114 (inactive) | 0.24 (inactive) | 0.07 (inactive) | -0.021 (inactive) | -0.239 (inactive) | -0.041 (inactive) | -0.001 (inactive) | 0.171 (inactive) | -0.025 (inactive)
8 | PIKFYVE (UniProt Q9Y2I7) | -0.182 (inactive) | -0.499 (active) | 0.103 (inactive) | -0.031 (inactive) | -0.049 (inactive) | -0.032 (inactive) | 0.032 (inactive) | 0.168 (inactive) | -0.05 (inactive) | -0.239 (inactive) | -0.001 (inactive) | -0.081 (inactive) | -0.175 (inactive) | -0.032 (inactive) | 0.009 (inactive) | -0.033 (inactive) | 0.068 (inactive) | -0.106 (inactive) | 0.099 (inactive) | -0.025 (inactive)
9 | PCYT1B (UniProt Q9Y5K3) | -0.105 (inactive) | -0.315 (active) | 0.08 (inactive) | 0.001 (inactive) | -0.033 (inactive) | 0 (inactive) | 0.012 (inactive) | 0.041 (inactive) | -0.007 (inactive) | 0.035 (inactive) | 0.133 (inactive) | -0.13 (inactive) | -0.236 (inactive) | -0.028 (inactive) | -0.028 (inactive) | -0.162 (inactive) | -0.139 (inactive) | -0.036 (inactive) | 0.04 (inactive) | -0.029 (inactive)
10 | PRMT7 (UniProt Q9NVM4) | -0.074 (inactive) | -0.461 (active) | 0.04 (inactive) | -0.036 (inactive) | -0.042 (inactive) | -0.077 (inactive) | 0.032 (inactive) | 0.082 (inactive) | 0.022 (inactive) | -0.176 (inactive) | -0.02 (inactive) | -0.124 (inactive) | -0.219 (inactive) | 0.088 (inactive) | 0.004 (inactive) | -0.086 (inactive) | 0.008 (inactive) | 0.031 (inactive) | 0.112 (inactive) | -0.04 (inactive)
11 | PCK2 (UniProt Q16822) | 0.012 (inactive) | -0.076 (inactive) | 0.033 (inactive) | 0.059 (inactive) | 0.016 (inactive) | -0.07 (inactive) | 0 (inactive) | 0.011 (inactive) | -0.094 (inactive) | 0.027 (inactive) | 0.021 (inactive) | -0.003 (inactive) | -0.113 (inactive) | -0.139 (inactive) | -0.006 (inactive) | -0.048 (inactive) | -0.009 (inactive) | 0.015 (inactive) | -0.007 (inactive) | 0.01 (inactive)
12 | POLR3K (UniProt Q9Y2Y1) | -0.077 (inactive) | 0.056 (inactive) | -0.018 (inactive) | 0.067 (inactive) | -0.061 (inactive) | 0.038 (inactive) | -0.048 (inactive) | -0.045 (inactive) | -0.012 (inactive) | -0.01 (inactive) | 0.052 (inactive) | -0.049 (inactive) | 0.038 (inactive) | 0.044 (inactive) | -0.035 (inactive) | -0.086 (inactive) | 0.089 (inactive) | -0.098 (inactive) | -0.019 (inactive) | 0.015 (inactive)
13 | PI4K2A (UniProt Q9BTU6) | -0.075 (inactive) | -0.081 (inactive) | 0.009 (inactive) | 0.027 (inactive) | 0.037 (inactive) | -0.023 (inactive) | -0.014 (inactive) | 0.055 (inactive) | 0.009 (inactive) | -0.146 (inactive) | 0.058 (inactive) | 0.041 (inactive) | 0.013 (inactive) | -0.008 (inactive) | -0.024 (inactive) | -0.014 (inactive) | -0.027 (inactive) | -0.11 (inactive) | 0.057 (inactive) | 0.02 (inactive)
14 | PLA2G15 (UniProt Q8NCC3) | -0.084 (inactive) | -0.166 (inactive) | 0.026 (inactive) | 0.01 (inactive) | -0.017 (inactive) | 0.005 (inactive) | 0.006 (inactive) | 0.027 (inactive) | 0.043 (inactive) | -0.076 (inactive) | -0.052 (inactive) | -0.095 (inactive) | 0.028 (inactive) | 0.036 (inactive) | 0.065 (inactive) | 0.012 (inactive) | -0.064 (inactive) | -0.036 (inactive) | 0.176 (inactive) | -0.018 (inactive)
15 | PCBP1 (UniProt Q15365) | -0.1 (inactive) | -0.268 (active) | 0.04 (inactive) | 0.025 (inactive) | -0.065 (inactive) | 0.025 (inactive) | 0.039 (inactive) | 0.035 (inactive) | 0.009 (inactive) | -0.129 (inactive) | 0.009 (inactive) | -0.073 (inactive) | -0.119 (inactive) | 0.013 (inactive) | -0.015 (inactive) | -0.151 (inactive) | -0.015 (inactive) | 0.03 (inactive) | 0.052 (inactive) | -0.034 (inactive)
